Only some compounds are listed: those with a hit (about 2.8% of all), similar ones and a draw of the others.
WRN inhibitor – qHTS for Inhibitors of WRN Helicase. Bifunctional 3'-5' exonuclease/ATP-dependent helicase WRN (Homo sapiens), Q14191. WRN helicase unwinding, fluorescent forked duplex, kinetic. Potency, µM (highest dose often 114 µM), inactives show at the top dose activity change, negative = inhibition, hits mostly inhibitors. 360,000 compounds, 0.46% hits. AID 651768, 2012; note: potency is the fitted concentration of half-maximal effect; % is set by controls: 0 for no effect and ±100 for the full control effect; nearly all actives have a fitted effect of over 55% in size
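Screening of the MLSMR collection measured strand separation of a quenched forked DNA duplex (100 nM) by 20 nM WRN with 2 mM ATP, all final. Compounds were preincubated with enzyme 15 min at room temperature.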
Pol eta inh – qHTS for Inhibitors of Polymerase Eta. 390,000 compounds, 1.2% hits. Potency, µM (doses to about 114 µM), for inactives: at the highest dose activity change, negative = inhibition, hits mostly inhibitors. recombinant Pol eta, fluorescent DNA replication assay. DNA polymerase eta (Homo sapiens), Q9Y253. AID 588591, 2011; note: potency is the fitted concentration of half-maximal effect; % is set by controls: 0 for no effect and ±100 for the full control effect
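Pol eta (10 nM) was preincubated with compounds for 15 min at room temperature, after which fluorescent replication substrate (50 nM final) was added to start the reaction. Fluorescence was read kinetically at 0 and 10 min.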
PI5P4K alpha inh – qHTS for Inhibitors of phosphatidylinositol 5-phosphate 4-kinase (PI5P4K); Phosphatidylinositol 5-phosphate 4-kinase type-2 alpha (Homo sapiens), P48426; PI5P4Kalpha enzyme, ADP-Glo luminescence, 60 min; active compounds read low; max response, %; 330,000 compounds, 1.2% hits; AID 652105, 2013; active = max response of -50% or lower; inconclusive = between -30% and -50%; inactive = -30% or higher; note: value at the top dose of about 77 µM; % is set by controls: 0 for no effect and ±100 for the full control effect
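Compounds were pin-transferred onto PI5P4Kalpha and substrate in HEPES pH 7.4 buffer with EGTA, CHAPS and 5% DMSO. ATP (5 microM final) started the reaction, which ran 60 minutes at room temperature before ADP-Glo detection.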
POLI inh – qHTS for Inhibitors of Polymerase Iota; DNA polymerase iota (Homo sapiens), Q9UNA4; Pol iota fluorescent replication assay, 10 min; Potency, µM (titrated, usually from 115 µM), for the others: at the top dose activity, negative = inhibition, actives largely listed as inhibitors; 390,000 compounds, 1% hits; AID 588590, 2011; note: potency is the fitted concentration of half-maximal effect
Target sequence (Q9UNA4 whole entry, looked up): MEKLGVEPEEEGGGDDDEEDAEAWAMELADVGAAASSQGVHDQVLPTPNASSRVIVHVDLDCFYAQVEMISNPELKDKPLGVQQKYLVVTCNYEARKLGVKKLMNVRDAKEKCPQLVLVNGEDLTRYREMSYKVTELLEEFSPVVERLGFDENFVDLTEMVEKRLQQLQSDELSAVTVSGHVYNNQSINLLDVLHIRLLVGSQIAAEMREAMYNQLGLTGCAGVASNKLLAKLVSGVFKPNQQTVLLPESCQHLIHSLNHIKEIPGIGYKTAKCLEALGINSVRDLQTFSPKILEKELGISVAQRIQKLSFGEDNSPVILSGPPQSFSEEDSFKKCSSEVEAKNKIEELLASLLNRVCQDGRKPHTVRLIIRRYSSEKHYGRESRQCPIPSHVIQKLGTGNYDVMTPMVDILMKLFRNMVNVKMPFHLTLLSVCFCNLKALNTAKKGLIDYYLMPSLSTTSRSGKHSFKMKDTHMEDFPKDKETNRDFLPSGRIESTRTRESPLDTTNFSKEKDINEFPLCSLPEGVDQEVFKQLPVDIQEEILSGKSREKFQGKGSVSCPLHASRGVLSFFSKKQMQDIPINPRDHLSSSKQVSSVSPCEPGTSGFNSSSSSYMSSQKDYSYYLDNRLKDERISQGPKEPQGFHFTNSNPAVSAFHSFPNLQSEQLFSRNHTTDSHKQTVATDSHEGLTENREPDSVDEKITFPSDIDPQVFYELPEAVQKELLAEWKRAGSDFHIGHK
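Fluorescent replication assay read twice, at 0 min and 10 min after adding 50 nM (final) substrate. Enzyme (10 nM) and compounds were first incubated 15 min at room temperature; enzyme-free buffer wells were negative controls.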
POLB inh – qHTS Assay for Inhibitors of DNA Polymerase Beta | Potency, µM (doses to about 114 µM), without a hit: at the highest dose activity change, negative = inhibition, actives largely listed as inhibitors | AID 485314, 2010 | P06746 | Pol beta primer extension/strand displacement, fluorescence kinetic | 340,000 compounds, 1.3% hits; note: potency is the fitted concentration of half-maximal effect; % is set by controls: 0 for no effect and ±100 for the full control effect
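Values derive from four-parameter Hill fits of normalized kinetic data: reads at 0 and 10 min following addition of 50 nM substrate to 10 nM Pol beta preincubated 15 min with compound.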
Pol kappa inh – qHTS for Inhibitors of Polymerase Kappa | 400,000 compounds, 0.53% hits | purified Pol kappa, fluorescent DNA synthesis assay, 10 min | Potency, µM (highest dose often 107 µM), for the others: at the highest dose activity, negative = inhibition, actives largely listed as inhibitors | DNA polymerase kappa (Homo sapiens), Q9UBT6 | AID 588579, 2011; note: potency is the fitted concentration of half-maximal effect; % is set by controls: 0 for no effect and ±100 for the full control effect
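First, compounds were pin-transferred onto 10 nM Pol kappa. After 15 min at room temperature, substrate was added to 50 nM final. Fluorescence was then measured kinetically at 0 and 10 min.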
Starred values were filed as active, the others as inactive; [ ] = remark or other dose. Unless noted, calls come from the whole dose curve; as a rule, active = well fitted curve in the direction sought with a large enough effect; inconclusive = small, poorly fitted or top-dose-only effect, or another doubt; inactive = no such curve, though single readings can be large; an effect the other way counts as inactive or inconclusive.

For C[n+]1ccc(/C=C/c2ccc(Br)cc2)cc1 the results were WRN inhibitor -16%, Pol eta inh -25%, PI5P4K alpha inh -4, POLI inh inconclusive, POLB inh -31% and Pol kappa inh 89µM*.
For Cc1oc2ncnc(N3CCCCC3)c2c1C(=O)NCC1CCN(Cc2cccc(F)c2)CC1 the results were Pol eta inh -15%, POLI inh -6%, POLB inh -11% and Pol kappa inh -1%.
Cc1ccc(C(=O)OCC(=O)Nc2ccccc2)cc1NC(=O)c1ccco1 was read as WRN inhibitor -11%, Pol eta inh 3%, PI5P4K alpha inh 0, POLI inh -1%, POLB inh 10% and Pol kappa inh -23%.
`O=C(O)c1cccc(NC2=C(Cl)C(=O)c3ccccc3C2=O)c1` gave WRN inhibitor -11%[11.6 µM], Pol eta inh 79µM*, PI5P4K alpha inh -69*, POLI inh inconclusive, POLB inh -8% and Pol kappa inh -88%.
For O=C1CN(C(=O)c2ccccc2C(F)(F)F)C(c2ccccc2)c2cc(F)ccc2N1 (centres undefined) the results were Pol eta inh -18%, POLI inh -6%, POLB inh 13% and Pol kappa inh -6%.
For O=CNc1cc(-c2cccc(O)c2)cn2c(-c3ccc(F)cc3)cnc12 the results were WRN inhibitor -15% and PI5P4K alpha inh -72*.
Cc1cccc(CN2CCC(CNC(=O)Cn3ncc4c([nH]c5ccc(C)cc54)c3=O)CC2)c1 was read as Pol eta inh -17%, POLI inh 5%, POLB inh 1% and Pol kappa inh -38%.
Screening Cc1noc(C)c1CSc1nc2ccccc2nc1NS(=O)(=O)c1ccc(Cl)cc1 returned WRN inhibitor -24%, Pol eta inh 79µM*, PI5P4K alpha inh -12, POLI inh inconclusive, POLB inh 3% and Pol kappa inh -9%.
Screening CN(C)c1ccc(-c2ccc(CCO)cc2)cc1 returned POLI inh inconclusive and Pol kappa inh -42%.
Cc1ccc([C@H]2C(C(=O)O)=CC[C@@H](c3cccc(Cl)c3)N2S(=O)(=O)c2ccc(C)cc2)cc1 was read as WRN inhibitor -11%, Pol eta inh -5%, PI5P4K alpha inh -6, POLI inh -8% and Pol kappa inh 7%.
Screening CCOC(=O)C1=C(C)N=c2s/c(=C\c3ccc(OCC(=O)O)cc3)c(=O)n2C1c1ccccc1OC (centres undefined) returned WRN inhibitor -3%, Pol eta inh 40µM*, PI5P4K alpha inh -10, POLI inh 17%, POLB inh 13% and Pol kappa inh -6%.
For Cc1nc(-c2cccc(F)c2)sc1CCNC(=O)Cc1ccc(F)cc1 the results were Pol eta inh -16%, POLI inh 7%, POLB inh -2% and Pol kappa inh -7%[60.1 µM].
COc1ccc(C2/C=C\CN(C(=O)c3ccc(C)cc3)C(C)C(=O)N2Cc2ccc(F)cc2)cc1 (centres undefined) was read as POLI inh -16% and Pol kappa inh -7%.
Screening COC(=O)c1sccc1S(=O)(=O)N(CC(=O)Nc1c(C)cccc1C)c1ccc(C)c(C)c1 returned Pol eta inh -15%, POLI inh -3%, POLB inh 0% and Pol kappa inh -20%.
`Cc1cc(C)nc(OC(C(=O)O)C(OCC(C)C)(c2ccccc2)c2ccccc2)n1` (centres undefined) gave WRN inhibitor 2%, Pol eta inh inconclusive, PI5P4K alpha inh 0, POLI inh 13%, POLB inh -14% and Pol kappa inh 0%.

Screening data from PubChem BioAssay.
